Screens: PubChem BioAssay, National Center for Advancing Translational Sciences (NCATS)
Shown are actives, neighbours in structure and some others; about 15% of the full set was active somewhere.
ELG1 repair inh = blocks ELG1-dependent DNA repair in HEK293T cells; Potency, µM (series often up to 46.1 µM), inactives show top-dose activity change, negative = inhibition, hits mostly inhibitors; HEK293T ELG1-luciferase reporter, luminescence, 16 h; DNA damage induced by 5-fluorouridine; actives 2.3% (n = 330,000); AID 504467; also: nearly all actives have a fitted effect of over 55% in size
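5-Fluorouridine DNA damage + compound/DMSO, 2,000 cells/well, 16 h, 37 °C/5% CO2. ONE-Glo, 30 min RT, luminescence. Readout = decrease in reporter signal.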
ALOX12 inh = ALOX12 (human) lipoxygenase inhibition. P18054. purified 12hLO, xylenol orange hydroperoxide absorbance. Potency, µM (series often up to 108 µM), for the others: at the top dose activity change, negative = inhibition, most hits filed as inhibitors. actives 1.1% (n = 580,000)
Target sequence (P18054 whole entry, looked up): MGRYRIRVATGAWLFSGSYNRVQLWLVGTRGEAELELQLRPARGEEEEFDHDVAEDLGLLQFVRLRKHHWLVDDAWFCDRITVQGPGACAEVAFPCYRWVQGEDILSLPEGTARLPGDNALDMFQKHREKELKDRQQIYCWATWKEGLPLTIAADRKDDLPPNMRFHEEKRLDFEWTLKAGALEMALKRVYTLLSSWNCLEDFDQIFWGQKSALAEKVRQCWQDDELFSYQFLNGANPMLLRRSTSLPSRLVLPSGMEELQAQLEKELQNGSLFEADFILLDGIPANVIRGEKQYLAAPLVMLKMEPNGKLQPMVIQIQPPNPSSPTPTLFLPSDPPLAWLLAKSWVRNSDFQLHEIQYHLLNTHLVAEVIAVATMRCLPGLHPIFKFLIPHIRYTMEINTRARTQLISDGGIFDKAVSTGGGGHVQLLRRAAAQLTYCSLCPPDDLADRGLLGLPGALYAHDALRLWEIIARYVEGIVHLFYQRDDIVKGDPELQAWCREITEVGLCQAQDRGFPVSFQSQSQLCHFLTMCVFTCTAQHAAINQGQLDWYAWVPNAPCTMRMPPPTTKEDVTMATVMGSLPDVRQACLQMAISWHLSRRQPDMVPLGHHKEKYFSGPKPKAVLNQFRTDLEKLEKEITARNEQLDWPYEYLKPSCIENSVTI
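Purified human 12hLO (150 nM final) in 25 mM Hepes, 0.01% Triton X-100, pH 7.0 was preincubated 15 min at room temperature with compound. Then 40 uM arachidonic acid was added, 30 min. Hydroperoxide was read by Fe-XO absorbance ratio 573/405 nm.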
DT40 TDP1 no CPT = qHTS for Inhibitors of human tyrosyl-DNA phosphodiesterase 1 (TDP1): qHTS in cells in absence of CPT; Potency, µM (highest dose often 46.2 µM), without a hit: at the highest dose activity change, negative = growth inhibition, hits mostly inhibitors; actives 15% (n = 420,000); DT40 Tdp1-/- hTDP1 cells, no CPT, ATP luminescence, 48 h; AID 686978, 2013; also: nearly all actives have a fitted effect of over 55% in size
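A cellular qHTS used chicken DT40 cells lacking endogenous Tdp1 but carrying stably transfected human TDP1. Compounds were applied without camptothecin, and cell growth kinetics were judged by ATP-dependent luminescence after ≥48 hr.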
RORgamma inh = ROR gamma (mouse) transcription inhibition | P51450 | Drosophila S2 Gal4-RORgamma UAS-luciferase reporter, 20 h | Potency, µM (doses to about 53.6 µM), for inactives: at the top dose activity change, negative = inhibition, most hits filed as inhibitors | actives 5.4% (n = 310,000); also: nearly all actives have a fitted effect of over 60% in size
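A Gal4/UAS one-hybrid system in insect cells: metallothionein-promoter Gal4–ROR gamma fusion plus Photinus luciferase reporter. Copper sulfate 700 uM final, 20 hr ambient incubation, luminescent detection after 10 min with reagent.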
DT40 TDP1 CPT = DT40-hTDP1 cell growth loss with CPT | chicken DT40 Tdp1-/-;hTDP1 cells + 20 nM CPT, ATP luminescence, 48 h | Potency, µM (highest dose often 46.2 µM), for the others: at the top dose activity change, negative = growth inhibition, hits mostly inhibitors | actives 12% (n = 420,000) | AID 686979; also: nearly all actives have a fitted effect of over 55% in size
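Chicken DT40 Tdp1-/- cells stably complemented with human TDP1 were seeded at 400 cells/well in medium containing 20 nM camptothecin, exposed to pin-transferred compounds, and grown at 37 °C for at least 48 hr. Viability was read as ATP luminescence.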
Gal4-VP16 FLuc = inhibits Gal4-VP16 luciferase reporter, ROR gamma counter-screen; Drosophila S2 Gal4-VP16 UAS-luciferase, luminescence, 20 h; actives 3.5% (n = 310,000); Potency, µM (top dose mostly 53.6 µM), for inactives: top-dose activity, negative = inhibition, actives largely listed as inhibitors;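 also: Gal4-VP16 expression switched on by copper sulfate through the metallothionein promoter; nearly all actives have a fitted effect of over 50% in size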
An asterisk follows results filed as active; ? = inconclusive; . = no result shown; [ ] = remark or other dose. Calls follow the shape of the dose curve; as a rule, active = well fitted curve in the direction sought with a large enough effect; inconclusive = small, poorly fitted or top-dose-only effect, or another doubt; inactive = no such curve, though single readings can be large; an effect the other way counts as inactive or inconclusive. % is scaled to controls: 0 for no effect and ±100 for the full control effect; potency is read from the fitted curve at half-maximal effect.

SMILES | ELG1 repair inh | ALOX12 inh | DT40 TDP1 no CPT | RORgamma inh | DT40 TDP1 CPT | Gal4-VP16 FLuc
Nc1ccc(-c2nc3ccccc3[nH]2)cc1 | ? | 6% | -20% | -29% | -5% | -9%
O=C1C2CCCCC2C(=O)N1c1cccc(OS(=O)(=O)c2ccccc2)c1 (centres undefined) | 1% | -3% | -5% | 34% | 1% | 1%
Cc1cccc(-c2[nH]ncc2CNC(=O)c2cccc(N(C)C)c2)c1 | . | 56% | . | . | . | .
CC(=O)c1ccc(Nc2nc(C(N)Cc3ccc(C(F)(F)F)cc3)cs2)cc1 (centres undefined) | . | -16% | 16µM* | . | 15µM* | .
CCOc1ccccc1C1NC(=O)N(CC(=O)N(CC)c2ccccc2)C2=C1C(=O)OC2 (centres undefined) | . | 5% | . | . | . | .
O=C(COc1nsnc1N1CCOCC1)Nc1ccc(Cl)cc1 | 4% | -5% | 15µM* | 4% | ? | -4%
Cc1c(C(=O)NCc2ccccc2C(F)(F)F)sc(=O)n1Cc1ccc(S(=O)(=O)N(C)C)cc1 | . | 0% | 21µM* | . | ? | .
COC(=O)c1c(NC(C)=O)c2cc(NC(C)CC(C)(C)O)cnc2n1CCC(C)C (centres undefined) | . | 42% | . | . | . | .
Nc1nonc1-n1nnc(C(=O)N/N=C/c2ccccc2)c1CSc1ccccc1 | -6% | ? | -7% | -45% | 8% | -2%
S=C(NCc1cccnc1)Nc1ccc(Cl)cc1 | 0% | 0% | -19% | -10% | -9% | 2%
Cc1ccc(NC(=O)c2cc(C)n(-c3ccccc3)c2C)cc1 | ? | -21% | ? | 4.5µM* | ? | 6.3µM*
O=C(COc1cc(O)c2c(=O)cc(-c3ccccc3)oc2c1)Nc1cccc(O)c1 | . | -36% | . | . | . | .
CN(c1ccccc1)S(=O)(=O)c1cccc(C(=O)NCCc2ccc(O)c(O)c2)c1 | ? | ? | 12µM* | -25% | 8.2µM* | -13%
COc1ccc(-c2nc(CCl)cs2)cc1 | ? | ? | 5.8µM* | 5% | 8.2µM* | 14%
CCOCCCNC(=O)c1cc(Cl)c(NC(=O)C2=C(C)OCCS2)cc1OC | -20% | 15% | 12µM* | 11% | ? | 6%
NC(=S)N/N=C/c1ccc(Br)o1 | 1% | -12% | -15% | 3.5µM* | -20% | ?
COc1ccccc1-c1cc(C(F)(F)F)nc(S(=O)(=O)CCCC(=O)Nc2cc(OC)c(OC)c(OC)c2)n1 | . | ? | 21µM* | . | ? | .
O=C(C[C@@H]1CC[C@H](NC(=O)c2ccc3c(c2)OCO3)[C@@H](CO)O1)NCc1ccc(F)cc1 | . | ? | 12µM* | . | ? | .
COc1ccc(OC)c(/C=C/c2cc3ccccc3cn2)c1 | . | . | 5µM* | . | 5µM* | .
O=C(CCN1CCC(c2ccccc2)C1)c1cccc2ccccc12 (centres undefined) | . | 25µM* | . | . | . | .
Oc1c(C(c2cccs2)N2CCN(c3ccccc3)CC2)ccc2cccnc12 (centres undefined) | . | . | . | 5µM* | . | 7.9µM*
CCc1ccc(N2CC(c3noc(-c4ccc(OC)nc4)n3)CC2=O)cc1 (centres undefined) | . | 16% | . | . | . | .
COc1ccc(Sc2nnc(Cc3ccccc3)c3ccccc23)cc1 | -19% | ? | ? | -39% | ? | 6%
O=[N+]([O-])c1cccc(/C=C/c2ccc3cccc(O)c3n2)c1 | ? | ? | 3.7µM* | 3.2µM* | 4.6µM* | 4.5µM*
CC1(C)Cc2c(ccc3ccccc23)C(=O)N1 | ? | -15% | 21µM* | -39% | ? | -9%
SMILES | ELG1 repair inh | ALOX12 inh | DT40 TDP1 no CPT | RORgamma inh | DT40 TDP1 CPT | Gal4-VP16 FLuc
O=C1C=C(c2ccc3ncccc3c2)C[C@@H](c2ccc3c(c2)OCO3)C1 | ? | -17% | 2.6µM* | . | 2.1µM* | .
CCOC(=O)c1cnc2ccccc2c1NCc1ccco1 | -4% | 0% | ? | 6.3µM* | ? | ?
Cc1n[nH]c(=S)n1/N=C/c1ccc(-c2ccccc2[N+](=O)[O-])o1 | ? | ? | ? | ? | -13% | ?
CC[C@H](C)[C@@H](C(=O)NCCCCCCCCCCC(=O)N1CCN(C(=O)OC(C)(C)C)CC1)n1cc(CCCCCNC(=O)OC(C)(C)C)nn1 | ? | -22% | 5.8µM* | . | 4.6µM* | .
COC(=O)[C@@]1(Cc2ccc(F)cc2)[C@H]2c3cc(C(=O)N4CCCC4)n(Cc4ccc(S(C)(=O)=O)cc4)c3C[C@H]2CN1C(=O)c1ccccc1 | . | -13% | 18µM* | 40% | ? | -7%
S=C(NCc1ccncc1)Nc1ccc(Cl)cc1Cl | 16µM* | -18% | -18% | 8% | ? | -19%
COC(=O)c1ccccc1NC(=O)Cn1cnc2ccc(S(=O)(=O)N3CCC(C)CC3)cc2c1=O | 2% | 0% | -3% | 1% | 5% | -9%
CCNc1cc(N2CCC(CCC(=O)N3CCN(c4ncccn4)CC3)CC2)ncn1 | . | -2% | . | . | . | .
Cc1ccc2[nH]c(=O)c(CN(Cc3cccs3)Cc3nnnn3Cc3ccco3)cc2c1 | . | . | 18µM* | . | ? | .
CCc1cc(C(=O)c2ccc(OC)cc2)c(NC(=O)COCC(=O)O)s1 | -2% | ? | -6% | -2% | 7% | 4%
COC(=O)c1cc(OC)c(OC)cc1NC(=S)N1CCN(c2ccccn2)CC1 | ? | -17% | ? | 11µM* | -20% | 6%
CCCCNC(=O)C1CCN(Cc2nc(-c3ccc(OC)c(OC)c3)oc2C)CC1 | . | ? | -24% | . | -11% | .
O=C(NCCCN1CCOCC1)c1ccc(-c2ccc(N3CCCCCC3)nc2)cc1 | . | -20% | . | . | . | .
Cc1nc(NC(=O)C2CC2)sc1C(=O)Nc1cccc(Cl)c1 | 0% | 0% | ? | ? | ? | 7%
CCOC(=O)N1CCN(C(=O)c2ccc3nc(N4CCC(C)CC4)sc3c2)CC1 | ? | 0% | ? | 3% | ? | ?
COc1ccccc1NC(=O)CSc1nc2ccsc2c(=O)n1C | . | -11% | . | . | . | .
Cc1[nH]n(-c2ccccc2)c(=O)c1-c1ccccc1 | 17% | 311% | -17% | 49% | 6% | 6%
Cc1ccc(C2c3[nH]c4ccccc4c3CCN2C(=O)CSCc2ccc(F)cc2)cc1 (centres undefined) | . | -1% | 23µM* | . | ? | .
CCOc1ccc(-c2nc(N)ncc2-c2ccccc2)c(O)c1 | -18% | 9% | 15µM* | 1% | 21µM* | ?
